# Several values for one entry are separate records, joined by “and”; a condition that tells them apart may be missing. Equal entries are not always repeated. Records with an inconclusive call do not appear. Values without a mark were called inactive. Activity calls are given as the source filed them. Calls follow the shape of the dose curve; as a rule, active = well fitted inhibition curve with a large enough effect; inconclusive = small, poorly fitted or top-dose-only effect; inactive = flat fitted curve, though single readings scatter. *1 amine or outer side, *2 acyl side, *3 side chain or, on linkers, in order; H or OH if unused. Where a SMILES comes first, the peptide text is derived from it. Bridges are numbered along the chain shown (N, C = ends). [ ]: non-standard residue; d: D form. The star is where a group is joined. X5 = NC1=N[C@@H]([C@H](N[*:1])C(=O)[*:2])C[C@H](O)N1; ΔAla(Z-3-ureido) = NC(=O)N/C=C(\N)C(=O)O; β3hOrn = NCCC[C@H](N)CC(=O)*; Dap = NC[C@H](N)C(=O)O
# Tested on: KB-3-1
# Assay: Cytotoxic Profiling of Annotated Libraries Using Quantitative High-Throughput Screening (AID 1296008); also: nearly all actives have a fitted effect of over 60% in size
# Conditions: Five cell lines viability, CellTiter-Glo ATP luminescence, 48-72 h; max response: active compounds read low
# Procedure, shortened: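 Cells exposed to compounds for 48 or 72 hr at 37 degrees Celsius. Viability read as ATP-coupled luminescence with CellTiter-Glo after 10 min at room temperature.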
# % is scaled to controls: 0 for no effect and ±100 for the full control effect; potency is read from the fitted curve at half-maximal effect.
Structure (SMILES),max response,Potency
OC[C@H]1OC([S-])[C@H](O)[C@@H](O)[C@@H]1O.[Au+] (stereo partly specified),5.78%,
NC(=O)[C@@H]1C[C@]2(NC(=O)NC2=O)c2cc(F)ccc2O1,-7.8%,
CCCCCCCCCc1ccc(OCCOCCO)cc1,-16.4%,
Cc1c(O)c(=O)ccn1C,5.64%,
CC(=NCc1ccccc1)c1ccccc1O,-11.4%,
CC(C)(O/N=C(\C(=O)N[C@@H]1C(=O)N2C(C(=O)[O-])=C(C[n+]3ccccc3)CS[C@H]12)c1csc(N)n1)C(=O)O,-11.3%,
CCCCCCCCCCCCCCCCCCOCC(COP(=O)([O-])OCC[N+](C)(C)C)OC (stereo unspecified),0.811%,
CCCC(=O)Nc1c(I)cc(I)c(CC(CC)C(=O)O)c1I (stereo unspecified),-4.08%,
OCCN1CCN(CC/C=C2/c3ccccc3Sc3ccc(Cl)cc32)CC1,6.68%,
CC(C)C[C@H](NC(=O)[C@@H](COC(C)(C)C)NC(=O)[C@H](Cc1ccc(O)cc1)NC(=O)[C@H](CO)NC(=O)[C@H](Cc1c[nH]c2ccccc12)NC(=O)[C@H](Cc1cnc[nH]1)NC(=O)[C@@H]1CCC(=O)N1)C(=O)N[C@@H](CCCN=C(N)N)C(=O)N1CCC[C@H]1C(=O)NNC(N)=O,-3.63% and -15.5%,
C[C@H]1[C@@H](OC(=O)CCC(=O)O)O[C@@H]2OC3(C)CC[C@H]4[C@H](C)CC[C@@H]1[C@@]24OO3,,16.4 µM (active)
CO[C@H]1O[C@@H]2O[C@@]3(C)CC[C@H]4[C@H](C)CC[C@@H]([C@H]1C)[C@@]24OO3,1.88%,
CC(C)[C@@H]1CC[C@@H](C)C[C@H]1O,-7.15%,
Cn1nnnc1SCC1=C(C(=O)O)N2C(=O)[C@@H](NC(=O)[C@H](O)c3ccccc3)[C@H]2SC1,8.48%,
C=N[C@@H](C(=O)N[C@@H]1C(=O)N2[C@@H]1SC(C)(C)[C@@H]2C(=O)O)c1ccccc1,0.762%,
C[C@@H]1O[C@@H](OC[C@H]2O[C@@H](Oc3c(-c4ccc(OCCO)c(OCCO)c4)oc4cc(OCCO)cc(O)c4c3=O)[C@H](O)[C@@H](O)[C@@H]2O)[C@H](O)[C@H](O)[C@H]1O,-2.8%,
CCC(Oc1ccccc1)C(=O)N[C@@H]1C(=O)N2[C@@H]1SC(C)(C)[C@@H]2C(=O)O (stereo partly specified),9.51%,
Cc1cccc(C)c1Nc1ncccc1C(=O)O,-0.608%,
O=C(O)c1ccc(NC2OC[C@@H](O)[C@H](O)[C@H]2O)cc1 (stereo partly specified),-17.7%,
CC1=C[C@H](O)CC(C)(C)[C@H]1/C=C/C(C)=C/C=C/C(C)=C/C=C/C=C(C)/C=C/C=C(C)/C=C/C1=C(C)C[C@@H](O)CC1(C)C,-11%,
CCC[C@@H]1C[C@@H](C(=O)N[C@@H]([C@H]2O[C@H](SC)[C@H](O)[C@@H](O)[C@H]2O)[C@H](C)Cl)N(C)C1,4.39%,
CC[C@H]1OC(=O)C[C@@H](O)[C@H](C)[C@@H](O[C@@H]2O[C@H](C)[C@@H](O[C@H]3C[C@@](C)(O)[C@@H](O)[C@H](C)O3)[C@H](N(C)C)[C@H]2O)[C@@H](CC=O)C[C@@H](C)C(=O)/C=C/C(C)=C/[C@@H]1CO[C@@H]1O[C@H](C)[C@@H](O)[C@@H](OC)[C@H]1OC,31.7% and -4.31%,
C[C@@H]1C[C@H]2[C@@H]3CCC4=CC(=O)C=C[C@]4(C)[C@@]3(F)[C@@H](O)C[C@]2(C)[C@@]1(O)C(=O)COC(=O)c1cccc(S(=O)(=O)O)c1,21.4%,
NCCC[C@H](N)CC(=O)N[C@H]1CNC(=O)[C@H]([C@H]2C[C@H](O)NC(N)=N2)NC(=O)/C(=C/NC(N)=O)NC(=O)[C@H](CO)NC(=O)[C@H](CO)NC1=O (β3hOrn-[Dap]SS[ΔAla(Z-3-ureido)][X5]; lactam 1-C),-0.188%,
CC[C@H](C)[C@@H]1NC(=O)[C@H](Cc2ccc(O)cc2)NC(=O)[C@@H](N)CSSC[C@@H](C(=O)N2CCC[C@H]2C(=O)N[C@@H](CC(C)C)C(=O)NCC(N)=O)NC(=O)[C@H](CC(N)=O)NC(=O)[C@H](CCC(N)=O)NC1=O,3.76%,
O=C(OC[C@H]1O[C@](O)(COC(=O)c2cccnc2)[C@@H](OC(=O)c2cccnc2)[C@@H]1OC(=O)c1cccnc1)c1cccnc1,-13.5%,

# Source: PubChem BioAssay (NCATS)
